# High-throughput results from PubChem.
# The list is not random: actives were taken first. Their share in the collection is about 19%.
# HepG2 tox = qHTS for Inhibitors of TGF-b: Cytotox Counterscreen; HepG2 CAGA-GFP viability, ATP luminescence, 18 h; Potency, µM (highest dose often 46.1 µM), for inactives: top-dose activity change, negative = cytotoxicity, usual class: cytotoxic; hit rate 0.76% among 410,000; AID 588856, 2011; also: potency is read from the fitted curve at half-maximal effect
#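 HepG2 CAGA-GFP cells (1000/well, DMEM with 1% FBS) received compound, then TGF-beta at 500 pg/mL final, and were incubated 18 hours at 37 degrees C. Viability was read by CellTiter-Glo luminescence. Media-only wells were set as complete cell-killing and DMSO as no toxicity.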
# TDP1 cell CPT = qHTS for Inhibitors of human tyrosyl-DNA phosphodiesterase 1 (TDP1): qHTS in cells in presence of CPT. chicken DT40 Tdp1-/-;hTDP1 cells + 20 nM CPT, ATP luminescence, 48 h. Potency, µM (series often up to 46.2 µM), for the others: at the top dose activity change, negative = growth inhibition, hits mostly inhibitors. hit rate 12% among 420,000; also: potency is read from the fitted curve at half-maximal effect; % is scaled to controls: 0 for no effect and ±100 for the full control effect; nearly all actives have a fitted effect of over 55% in size
#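 Cell growth measured by CellTiter-Glo luminescence after a minimum 48 h, 37 C compound exposure with 20 nM CPT in Tdp1-knockout DT40 cells stably expressing hTDP1, seeded 400/well; qHTS titration format.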
# IL1B secr inh = qHTS for Inhibitors of Inflammasome Signaling: IL-1-beta AlphaLISA Primary Screen | activity change, % at 57.5 µM | THP-1 LPS/ATP IL-1B secretion, AlphaLISA, 16 h; active compounds read low | AID 743279, 2014 | hit rate 4.7% among 360,000; in the data active = activity change below about -50%; inconclusive = mostly about -30% to -49%; also: % is scaled to controls: 0 for no effect and ±100 for the full control effect
#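 THP-1 cells pretreated 1 hr with compounds (up to 57.5 uM final), then stimulated with LPS (250 ng/mL final) plus ATP (1.25 mM final); secreted IL-1B measured by AlphaLISA after 16 hr, decreased signal indicating inhibition.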
# TDP1 inh = qHTS Assay for Inhibitors of Tyrosyl-DNA Phosphodiesterase (TDP1); Tyrosyl-DNA phosphodiesterase 1 (Homo sapiens), Q9NUW8; recombinant TDP1, AlphaScreen DNA substrate cleavage; Potency, µM (doses to about 130 µM), without a hit: at the top dose activity change, negative = inhibition, most hits filed as inhibitors; hit rate 0.28% among 350,000; also: potency is read from the fitted curve at half-maximal effect; % is scaled to controls: 0 for no effect and ±100 for the full control effect; nearly all actives have a fitted effect of over 40% in size
# Target sequence (Q9NUW8 whole entry, looked up): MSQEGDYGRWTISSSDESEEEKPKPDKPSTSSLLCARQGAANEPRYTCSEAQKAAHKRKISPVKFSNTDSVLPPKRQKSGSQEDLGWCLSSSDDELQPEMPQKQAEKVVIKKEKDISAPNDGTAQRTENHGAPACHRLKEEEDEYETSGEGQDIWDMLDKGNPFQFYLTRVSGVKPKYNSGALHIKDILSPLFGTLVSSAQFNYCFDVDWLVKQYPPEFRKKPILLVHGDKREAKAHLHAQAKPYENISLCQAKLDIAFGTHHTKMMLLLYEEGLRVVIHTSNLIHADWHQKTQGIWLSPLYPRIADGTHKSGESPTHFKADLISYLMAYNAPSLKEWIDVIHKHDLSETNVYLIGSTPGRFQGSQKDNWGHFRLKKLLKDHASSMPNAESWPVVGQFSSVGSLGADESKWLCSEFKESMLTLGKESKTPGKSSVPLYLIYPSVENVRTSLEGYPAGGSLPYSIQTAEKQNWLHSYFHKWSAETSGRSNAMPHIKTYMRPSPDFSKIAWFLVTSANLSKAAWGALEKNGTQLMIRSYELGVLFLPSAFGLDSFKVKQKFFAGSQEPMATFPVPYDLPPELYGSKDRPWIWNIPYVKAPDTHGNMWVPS
#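 E. coli-derived human Tdp1, 1 nM final. Cpd preinc 15 min RT; substrate 15 nM final, 5 min RT; AS bead mix 10 ug/ml final, 10 min RT. Signal loss = tyrosine-FITC cleavage. No-enzyme wells = max signal.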
# TGFb SMAD3 inh = qHTS for Inhibitors of TGF-b | Potency, µM (series often up to 46.1 µM), inactives show at the highest dose activity, negative = inhibition, usual class: inhibitors | HepG2 CAGA-GFP TGF-b/SMAD3 reporter, GFP fluorescence, 18 h; TGF-beta stimulated, 500 pg/mL final | hit rate 1.2% among 410,000; also: potency is read from the fitted curve at half-maximal effect; % is scaled to controls: 0 for no effect and ±100 for the full control effect; nearly all actives have a fitted effect of over 65% in size
#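 HEPG2 CAGA-GFP, 1000 cells/well; 2 h settle, 37 C; cpd via pin tool; TGF-b 500 pg/mL final; 18 h, 37 C; GFP imaging ex488/em500-530; %Activity normalised to -TGF-b and +DMSO controls; CRC fit, curve class.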
# DT40 TDP1 no CPT = qHTS for Inhibitors of human tyrosyl-DNA phosphodiesterase 1 (TDP1): qHTS in cells in absence of CPT. Potency, µM (doses to about 46.2 µM), without a hit: top-dose activity change, negative = growth inhibition, actives largely listed as inhibitors. hit rate 15% among 420,000. DT40 Tdp1-/- hTDP1 cells, no CPT, ATP luminescence, 48 h; also: potency is read from the fitted curve at half-maximal effect; % is scaled to controls: 0 for no effect and ±100 for the full control effect; nearly all actives have a fitted effect of over 55% in size
#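 No-CPT arm: Tdp1-/-;hTDP1 DT40 cells (400/well) plus compounds, incubated ≥48 hr at 37 °C. Readout CellTiter-Glo luminescence.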
# * hit, by the source's call; i = inactive; ? = inconclusive; . = no result shown; [ ] = remark or other dose. Unless noted, calls follow the shape of the dose curve; as a rule, active = well fitted curve in the direction sought with a large enough effect; inconclusive = small, poorly fitted or top-dose-only effect, or another doubt; inactive = no such curve, though single readings can be large; an effect the other way counts as inactive or inconclusive.
SMILES,HepG2 tox,TDP1 cell CPT,IL1B secr inh,TDP1 inh,TGFb SMAD3 inh,DT40 TDP1 no CPT
COc1cccc(C(=O)Nc2cnn(C(C)C)c2)c1,19%,3%,3,5%,1%,-21%
Cc1ccc(C(=O)OCC(=O)NC2CCCC2)cc1,-4%,1%,-2,.,22%,-1%
Cn1cc([N+](=O)[O-])c(C(=O)Nc2ccc(-c3nc4ccccc4o3)cc2)n1,11%,-5%,-86*,.,?,-12%
Cc1cc(/C=C/c2ccccc2)nc2ccccc12,-23%,?,.,.,-25%,10µM*
COc1ccc(C(=O)NCC(c2ccc3c(c2)OCO3)N2CCN(c3ccc(F)cc3)CC2)cc1 (configuration not stated),-25%,3.3µM*,.,10%,?,1.6µM*
O=C(NC1CCCC1)c1ccc2c(=O)n(Cc3ccccc3)c(SCc3ccccc3F)nc2c1,-1%,-25%,.,3%,-19%,?
C=CCn1c(SCC(=O)N2CC(=O)Nc3ccccc32)nc2scc(-c3ccccc3)c2c1=O,26%,?,-52*,0%,?,?
N#Cc1ccc(NC(=O)c2nc(-c3ccccc3)n(-c3ccccc3)n2)cc1,-4%,?,-3,2%,-5%,?
CCN(CC)c1ccc(S(=O)(=O)N2CCOCC2)cc1NC(=O)CN1C(=O)NC2(CCC(C)CC2)C1=O (configuration not stated),-3%,-23%,-6,.,?,-17%
Cc1cccc(NC(=O)c2ccc(-n3cnc4cccnc43)cc2)c1C,-20%,.,.,0%,3%,.
O=C(Nc1cccc(/C=C/c2ccccn2)c1)c1ccc(-n2cncn2)c([N+](=O)[O-])c1,-21%,16µM*,-76*,.,?,6.5µM*
COc1cc(CN2CCc3nnc(C(NS(C)(=O)=O)C(C)C)n3CC2)ccc1F (configuration not stated),.,13%,.,.,.,-7%
C[C@@H]1CC2C3CCC4=CC(=O)C=CC4(C)[C@@]3(F)[C@@H](O)CC2(C)[C@@]1(O)C(=O)CO (some centres not stated),.,.,.,7%,.,.
COc1ccc(CNS(=O)(=O)c2ccc3c(c2)N(C(C)=O)CC(C)S3)cc1 (configuration not stated),-19%,?,-3,2%,-25%,9.2µM*
COc1ccccc1C1CN(CCNC(=O)c2sccc2Cl)Cc2ccccc2O1 (configuration not stated),.,-21%[9.04 µM],.,.,.,-2%
CCC(CC)c1nnc(NC(=O)c2c(C)nn(Cc3ccccc3Cl)c2C)s1,9%,23µM*,23,7%,-2%,-26%
C/[N+]([O-])=C\c1cccc(OCCN2CCN(c3ncc(C(F)(F)F)cc3Cl)CC2)c1,-18%,-8%,-51*,.,-26%,?
CCC[C@H](N[C@@H](C)C(=O)N1[C@@H]2CCCC[C@H]2C[C@H]1C(=O)O)C(=O)OCC,.,.,.,2%,.,.
Cc1noc(C)c1C(=O)N1CCC[C@@]2(CCN(Cc3ccc(C#N)cc3)C2)C1,.,1%,.,.,.,-13%
Cc1sc(NC(=O)/C=C/C(=O)O)c(C(N)=O)c1-c1ccc(C(C)(C)C)cc1,-69%,23µM*,-91*,6%,?,?
Cc1ccc(C(=O)O/N=C(\N)Cc2ccc([N+](=O)[O-])cc2)c(Cl)c1,-26%,?,?,.,-17%,23µM*
O=c1c2sc3ccccc3c2n(Cc2cccc(C(F)(F)F)c2)c(=O)n1-c1ccccc1,-24%,?,.,-3%,-22%,13µM*
CC(C)NC(=O)c1cccc2c(-c3ccc(F)c(F)c3)coc12,-13%,?,-26,.,10%,21µM*
C=CC[C@@H]1C=C[C@@H](O/N=C(/C)CCC(=O)OC[C@@H]2O[C@H](c3ccccc3)C=C[C@@H]2Oc2ccc(OC)cc2)[C@@H](CO)O1,.,.,.,9%[21 µM],.,.
CN(C)c1ccc(C2CCc3ccccc3N2C(=O)c2ccccc2)cc1 (configuration not stated),-19%,11µM*,.,.,-12%,7.9µM*
SMILES,HepG2 tox,TDP1 cell CPT,IL1B secr inh,TDP1 inh,TGFb SMAD3 inh,DT40 TDP1 no CPT
CCCCc1c(-c2ccc(OC)cc2)ncn1CCc1ccccc1OC,.,21µM*,-114*,.,.,23µM*
Cc1cccc(NC(=O)CCC2CCN(C(=O)C3CC=CCC3)CC2)c1 (configuration not stated),0%,12µM*,i,2%,-6%,12µM*
CCS(=O)(=O)c1nc(S(=O)(=O)c2ccc(C)cc2)c(NC(C)c2ccccc2)s1 (configuration not stated),-10%,?,.,3%,-24%,?
CSc1ccc(CN2CCC(C)(Oc3ccc4ccccc4c3)C2)cc1 (configuration not stated),-36%,?,16,.,-7%,?
COc1ccc(NC(=O)c2ccc(N3C(=O)C4CC=C(Cl)CC4C3=O)cc2)cc1 (configuration not stated),-2%,-26%,41,.,4%,29µM*
O=C(CCc1nc2ccccc2c(=O)[nH]1)N1CCN(S(=O)(=O)c2ccc(Cl)c(C(F)(F)F)c2)CC1,-2%,?,-8,.,?,?
Cc1ccc(OCCCCN2CCC(C)CC2)cc1,0%,3%,-2,.,7%,-17%
O=C(Nc1cn(-c2ccccc2)nc1-c1ccc(F)cc1)c1ccccc1,4%,21µM*,10,3%,-7%,18µM*
O=C(CCn1c(=O)[nH]c2ccccc2c1=O)N1CCN(c2cccc(C(F)(F)F)c2)CC1,-36%,16µM*,?,5%,0%,18µM*
C/C=C/C=C/C=O,.,.,.,-3%,.,.
COc1ccccc1NC(=O)CN1C(=O)CC(c2ccc(C)c(C)c2)=Nc2ccccc21,-11%,23µM*,.,11%,?,23µM*
CC(Sc1n[nH]c(-c2cccs2)n1)C(=O)Nc1ccc(C(N)=O)cc1 (configuration not stated),1%,-15%,11,1%,26%,16%
CCC(=O)c1ccc(N2CCCCCC2)c(F)c1,-2%,-26%,-1,-8%,-24%,?
COc1cc(/C=C/c2nc3cc(Cl)ccc3c(=O)n2-c2ccc(C)cc2C)cc(OC)c1OC,-18%,16µM*,.,10%,?,?
